# Screening data deposited in PubChem by National Center for Advancing Translational Sciences (NCATS).
# In the library only some 2.1% were active in any assay of this set; here they are far more common.
# aSyn rescue – inhibitors of alpha-synuclein toxicity in yeast. Yeast expressing alpha-synuclein, growth rescue, BacTiter-Glo, 24 h. Potency, µM (top dose mostly 46.1 µM), for the others: top-dose growth rescue (activation), most hits filed as activators. 370,000 tested, 0.14% active; further: % of control where 0% means no effect; nearly all actives have a fitted effect of over 65% in size
#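 Readout is rescue of growth in alpha-synuclein-expressing yeast, so inhibitors of toxicity appear as activators. Growth after 24 hr at 30 deg C in galactose medium is quantified by luminescence.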
# FUS suppressor – FUS proteinopathy suppression in yeast. S. cerevisiae FUS-expressing, growth rescue, OD600, 24 h. Potency, µM (highest dose often 76.6 µM), actives largely listed as activators. 390,000 tested, 0.24% active. AID 1347120;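 further: plate controls were DMSO vehicle for no effect and reference control for full effect; nearly all actives have a fitted effect of over 55% in size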
#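 Absorbance at 600 nm, taken 24hr after compound addition, measured rescue of FUS-yeast growth at 30C. Induction used 2% galactose with seeding at OD 0.005. Controls: CP55940 from 92uM final, DMSO only.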
# Abeta yeast res – A-beta toxicity reversal in yeast; yeast expressing A-beta42, growth rescue, OD600, 48 h; response scale: 0% DMSO, 100% iron-clioquinol control; AID 1347071; 410,000 tested, 0.063% active; Potency, µM (titrated, usually from 46.1 µM), actives largely listed as activators; further: nearly all actives have a fitted effect of over 55% in size
#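 Yeast growth medium received pinned compounds, then yeast cells expressing toxic A-beta were added; plates incubated at 30 C for 48 hr. Growth read as absorbance at 600 nm, normalized to DMSO and equimolar FeCl3 plus clioquinol controls.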
# TDP-43 yeast inh – TDP-43 toxicity inhibition in yeast; AID 652104; 410,000 tested, 1.8% active; TDP-43 expressing yeast growth rescue, BacTiter-Glo, 24 h; Potency, µM (highest dose often 46.1 µM), inactives show at the highest dose growth rescue (activation), actives largely listed as activators; further: % of control where 0% means no effect; nearly all actives have a fitted effect of over 50% in size
#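 Yeast cells expressing TDP-43 under galactose induction are exposed to compounds for 24 hr at 30 deg C. BacTiter-Glo luminescence measures growth, so protective compounds score as activators.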
# * hit, by the source's call; i = inactive; ? = inconclusive; . = no result shown; [ ] = dose if it differs, or a comment. The call rests on the fitted dose curve; in most records, active means well fitted curve in the direction sought with a large enough effect; inconclusive means small, poorly fitted or top-dose-only effect, or another doubt; inactive means no such curve, though single readings can be large; an effect the other way counts as inactive or inconclusive. Potency means the concentration at half of the fitted maximal effect.
SMILES,aSyn rescue,FUS suppressor,Abeta yeast res,TDP-43 yeast inh
Cc1nn(-c2ccccn2)c2c1-c1nc(N)sc1CC2,12.6µM*,.,.,.
O=C(Nc1ccc(Cl)cc1)c1ccc2ncsc2c1,-19.1%,i,i,-6.8%
CCc1cc(C(=O)N2CCN(S(=O)(=O)c3ccccc3F)CC2)sc1C,14.0%,i,i,22.4µM*
O=[N+]([O-])c1ccccc1CNc1ccc(F)c(Cl)c1,-10.9%,i,i,17.8µM*
COc1ccc(-c2ccc(CCC(=O)O)o2)cc1,?,?,i,10µM*
O=C(Nc1ccccc1F)C(=O)Nc1cccc2ccccc12,4.7%,i,i,13.6%
COc1cccc(NC(=O)c2nc(S(C)(=O)=O)ncc2Cl)c1,-0.4%,i,i,?
COc1ccccc1N(C)S(=O)(=O)c1ccc(Cl)c(C(=O)Nc2cccc(C)n2)c1,7.3%,i,i,4.5%
Cc1cc(C)c2c(CC(=O)O)coc2c1,22.2%,i,i,12.6µM*
CCOc1cc(N2CCOCC2)c(OCC)cc1NC(=O)c1ccc(S(=O)(=O)N2CC(C)OC(C)C2)cc1 (stereo unspecified),-8.2%,i,i,12.5%
CCCCN(CCCC)S(=O)(=O)c1ccc(C(=O)Nc2nnc(COC)o2)cc1,?,i,i,12.6µM*
Cc1ccc(Cn2c(C)c(C(=O)NCc3ccc4c(c3)OCO4)sc2=O)cc1,-1.9%,i,?,25.1µM*
Cc1ccc(CNc2nccn(-c3cc(C)cc(C)c3)c2=O)cc1,.,i,i,?
Cc1ccc(C2(C(=O)N3CCC(n4nc(-c5ccccc5)oc4=O)CC3)CC2)cc1,7.0%,?,.,29.4%
CCCCCCCCOC(=O)c1cc([N+](=O)[O-])c(Sc2ncnc3nc[nH]c23)c([N+](=O)[O-])c1,-64.5%,.,i,12.6µM*
Nc1ccc(/C=C/c2nc3ccccc3s2)cc1,12.6µM*,.,.,.
CCCCn1c(-c2ccc(C(C)(C)C)cc2)nc2cc3[nH]c(=O)c(C(C)C)nc3cc21,2.1%,?,i,17.0%
CC(C)(C)NC(=O)CN(Cc1ccco1)C(=O)CCC(=O)Nc1nccs1,-4.5%,i,i,-19.7%
C[C@@H]1CN([C@H](C)CO)C(=O)c2c(c3ccccc3n2C)-c2ccccc2CO[C@@H]1CN(C)C(=O)Nc1ccccc1C(F)(F)F,-4.8%,i,i,20µM*
O=[N+]([O-])c1ccc(Cn2cc(-c3cccc(C(F)(F)F)c3)nn2)cc1,20.5%,i,i,15.8µM*
Clc1ccc(-c2nc3ccc(Cl)cn3c2Cc2cccc(Cl)c2)cc1,-1.2%,?,i,25.1µM*
CC(C)Sc1nnc(NC(=O)C2CC2)s1,5.8%,i,i,16.5%
CC(=O)c1ccc(NC(=O)c2cc(CC(C)C)nc3ccccc23)cc1,-2.1%,i,i,23.6%
COc1ccc(-c2nnc(NC(=O)c3ccc(S(=O)(=O)N4CCCc5ccccc54)cc3)o2)cc1,6.1%,i,i,18.2%
CC(C)(C)C(=O)Nc1nnc(SCc2cccc(F)c2)s1,-0.8%,i,?,?
SMILES,aSyn rescue,FUS suppressor,Abeta yeast res,TDP-43 yeast inh
O=C(CCN1C(=O)c2ccccc2C1=O)Nc1ccccn1,-4.4%,i,i,-10.2%
COc1cccc(C2=CC(=O)C[C@H](c3ccc(Cl)cc3)C2)c1,10.7%,?,i,12.6µM*
COc1cnc(-c2ccccn2)nc1Sc1ccc(Cl)cc1,-6.1%,i,?,14.1µM*
FC(F)(F)c1cccc(OCCOCCn2cncn2)c1,-4.5%,i,i,4.1%
COc1cc(NC(=O)C(Cc2ccccc2)n2cccc2)cc(OC)c1 (stereo unspecified),4.7%,i,i,20µM*
CN(C(=O)c1ccc(Oc2ccc([N+](=O)[O-])cc2)cc1)C1CCCCC1,-13.5%,?,i,20µM*
CC1(c2ccccc2)NC(=O)N(CC(=O)N2CCN(S(=O)(=O)c3cccc([N+](=O)[O-])c3)CC2)C1=O (stereo unspecified),6.2%,i,i,18.5%
Cc1ccc2c(C)c(C(=O)N3CCN(C4CCS(=O)(=O)C4)CC3)oc2c1C (stereo unspecified),1.5%,i,i,5.0%
NS(=O)(=O)c1ccc(CNC(=O)c2cc(-c3cccnc3)nc3ccc(Cl)cc23)cc1,-0.8%,i,i,4.0%
CCSc1ccc(-c2cc(NC=O)c3ncc(-c4cccc(C(=O)NCCN(C)C)c4)n3c2)cc1,-19.6%,i,i,21.7%
Cc1cc(C)c(C)c(SCC(=O)Nc2oc(C)c3c(C)n[nH]c(=O)c23)c1C,-2.6%,i,i,17.6%
CCNC(=O)CN1C(=O)NC2(CCCCCC2)C1=O,-1.5%,i,i,-1.7%
COC(=O)c1ccc(Cn2c(C)cc(C)[n+]2C)o1,-11.3%,i,i,11.7%
COc1ccc(NC(=O)C(c2cc3c(cc2[N+](=O)[O-])OCO3)N2CCN(C=O)CC2)cc1 (stereo unspecified),-1.6%,i,i,-5.3%
CN(C)S(=O)(=O)c1cccc(NC(=O)/C=C/c2ccc(S(=O)(=O)N3CCOCC3)cc2)c1,-3.2%,.,i,8.8%
N/C(=N\OC(=O)c1ccc(Cl)cc1)c1ccccn1,-32.4%,i,i,10µM*
COC(=O)[C@@]1(Cc2ccc(OC)cc2)[C@H]2c3cc(C(=O)N4CCCC4)n(Cc4ccc(S(C)(=O)=O)cc4)c3C[C@H]2CN1C(=O)c1ccccc1,4.1%,25.1µM*,i,10.9%
COc1cccc(CSc2nnc(CSc3nc4nc(C)cc(C)n4n3)s2)c1,2.4%,i,i,20µM*
COC(=O)c1ccccc1NC(=O)C1CCCN(C(=O)c2cnn(-c3ccc(F)cc3)c2-n2cccc2)C1 (stereo unspecified),5.0%,i,i,35.5µM*
Cc1ccnc(NC(=O)c2cccc(S(=O)(=O)N3CCCc4ccccc43)c2)c1,9.4%,i,i,22.4µM*
CCOC(=O)C1CCN(C2=NC(=O)/C(=C/c3ccc(OC)c(OC)c3)S2)CC1,0.4%,i,i,?
N#Cc1c2n(c3c(=O)n(Cc4ccc(Cl)cc4)cnc13)CCCCC2,13.0%,i,i[9.22 µM],20µM*
O=C(O)C1CCCCC1C(=O)NCCc1c[nH]c2ccccc12 (stereo unspecified),0.0%,i,i,-9.3%
CC1CCCCN1C(=S)NC(=O)c1cc(Br)ccc1Cl (stereo unspecified),13.0%,i,i,25.1µM*
CC(=O)c1c(C)[nH]c(C(=O)/C(C#N)=C/c2cccc(C)c2)c1C,-7.6%,i,i,7.9%
COc1cccc(C(=O)NCCNc2nc3cc(C)cc(C)c3cc2C#N)c1,-9.3%,i,i,10.0%
O=C(/C=C/c1ccco1)NC(=S)NNC(=O)c1ccco1,11.2µM*,i,?,?
COc1ccc(C(C)(O)c2nc(-c3cccc(C#N)c3)cs2)cc1 (stereo unspecified),?,i,i,7.4%
